Hits are enriched below; roughly 21% of the tested compounds scored in any of these assays.
Pf growth 48h = Primary qHTS for delayed death inhibitors of the malarial parasite plastid, 48 hour incubation. AID 504832, 2011. P. falciparum luciferase growth in erythrocytes, 48 h. 5.9% of 310,000 active. Potency, µM (highest dose often 28.7 µM), inactives show at the highest dose activity change, negative = inhibition, most hits filed as inhibitors; note: potency is the fitted concentration of half-maximal effect; % is set by controls: 0 for no effect and ±100 for the full control effect
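Growth was read as firefly luciferase luminescence after a 48 h, 37 C, 5% CO2 exposure of compounds to reporter-bearing P. falciparum cultures (0.1% parasitemia, 2% hematocrit final) in Albumax-supplemented RPMI 1640.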
HCV inh = qHTS Assay for Inhibitors of Hepatitis C Virus (HCV); Potency, µM (titrated, usually from 41.8 µM), for inactives: top-dose activity change, negative = inhibition, usual class: inhibitors; 3.4% of 340,000 active; Huh7.5.1 HCVcc-Cre infection, luciferase reporter, 44 h; note: potency is the fitted concentration of half-maximal effect; % is set by controls: 0 for no effect and ±100 for the full control effect
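Infectious HCV cell culture screen: compound-treated cells (1,000/well, pre-plated 4 h) are infected with HCVcc-Cre at roughly 0.5 moi and grown 44 h. Infection is quantified by luciferase signal after 15 min substrate incubation at room temperature.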
Shiga toxin inh = A qHTS for Small Molecule Inhibitors of Shiga Toxin | Vero cells, Shiga toxin protein synthesis inhibition reporter | inhibition, % at 38.7 µM | 9.2% of 290,000 active; in the data active = inhibition mostly above about 28%, no sharp cut-off; inactive = mostly below about 43%; note: 0% is about no effect
HCMV antiviral = qHTS Assay for inhibitors of the human cytomegalovirus (HCMV); activity change, negative = inhibition, % at 57.5 µM; HFF cells, HCMV-luciferase reporter, 72 h; hits give low values; 4.5% of 410,000 active; AID 1259415, 2018; in the data active = activity change below about -60%; inconclusive = no clear call, values can overlap the other calls; inactive = above about -39%; note: % is set by controls: 0 for no effect and ±100 for the full control effect
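After 16 h attachment at 37C, HFF cells received test compound and HCMV-luciferase (1 PFU/cell); reporter luminescence read 72 h later, data normalized against buffer-only and known inhibitor Salinomycin.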
Pf growth 96h = Primary qHTS for delayed death inhibitors of the malarial parasite plastid, 96 hour incubation; P. falciparum luciferase reporter growth, 96 h; Potency, µM (titrated, usually from 28.7 µM), for inactives: at the top dose activity change, negative = inhibition, usual class: inhibitors; 6.9% of 320,000 active; note: potency is the fitted concentration of half-maximal effect; % is set by controls: 0 for no effect and ±100 for the full control effect
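Plates of compound plus infected erythrocytes (2% hematocrit, 0.05% parasitemia final) incubate 96 hours, 37 C, 5% CO2. Detection reagent added; reduced luminescence from the parasites' luciferase reporter flags inhibition.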
Cycloheximide cs = Cycloheximide Counterscreen for Small Molecule Inhibitors of Shiga Toxin; cell reporter, cycloheximide protein synthesis inhibition counterscreen; max response, %; 12% of 300,000 active; AID 2314, 2010; in the data active = max response mostly above about 13%, no sharp cut-off; inactive = mostly below about 14%; note: read at 38.3 µM for the half of the compounds with a filed dose; 0% is about no effect
Active calls of the source: *; u = inconclusive; x = no result shown; [ ] = dose if it differs, or a comment. Unless noted, calls come from the whole dose curve; as a rule, active = well fitted inhibition curve with a large enough effect; inconclusive = small, poorly fitted or top-dose-only effect, or another doubt; inactive = no such curve, though single readings can be large or run the other way.

SMILES	Pf growth 48h	HCV inh	Shiga toxin inh	HCMV antiviral	Pf growth 96h	Cycloheximide cs
O=C(c1cc(-c2ccccc2)on1)N1CCN(Cc2ccc3c(c2)OCO3)CC1	-14%	-10%	-16	-22	u	2
Cc1ccc(SCC(=O)NCc2ccc(F)cc2)cc1	2%	8%	-13	4	2%	-4
CC12CCC(C(=O)n3c1nc1ccccc13)C2(C)C (stereo unspecified)	12%	0%	-11	-29	u	-2
O=C(CSc1nc2ccc(Cl)cc2[nH]1)Nc1ccc2[nH]c(=O)[nH]c2c1	0%	10%	x	-21	-15%	x
COc1cc2c(cc1NC(=O)/C=C/c1cc(OC)c(OC)c(OC)c1)oc1ccccc12	u	8.9µM*	-11	5	u	-5
Cc1cnc(=O)[nH]c1SCc1ccc([N+](=O)[O-])cc1	11%	1%	-4	-38	u	-7
COc1ccc(C(=O)N=c2sccn2C)cc1	188%	13%	71*	-15	203%	33*
CCCCn1c(N)c(N(CCOC)C(=O)c2cc(-c3ccc(F)cc3)nc3ccccc23)c(=O)[nH]c1=O	u	4%	x	-18	u	x
COc1ccc(OC)c(NC(=O)Cn2cc(C#N)c3cc(Br)ccc32)c1	u	u	-11	-66*	-3%	-2
CCCOc1ccc(-c2nc(N3CCN(C)CC3)c3ccccc3n2)cc1	-1%	u	61*	48	u	33*
Nc1cc2c(cc1O)CCCC2	u	9%	136	-20	u	51*
COc1ccc(C)cc1NC(=O)CSc1nc(=O)n(Cc2ccncc2)c2c1CCC2	x	x	x	-103*	x	x
CCCc1nc(-c2ccc(-c3ccc(F)cc3)cc2)no1	x	-27%	29	-12	u	18*
Cc1ccc(-c2nc(-c3cccnc3)no2)cc1	5%	2%	90*	34	6%	48*
COc1ccccc1NC(=O)c1nc(S(=O)(=O)Cc2ccccc2)ncc1Cl	20%	u	34	-113*	17%	11
CCOC(=O)[C@H]1[C@H]2COc3cc(OC)ccc3[C@@H]2N2C(=O)c3cc(C)ccc3NC(=O)[C@@]12C	4.7µM*	-26%	x	-32	2.3µM*	x
COc1ccc(-c2cc(NC=O)c3ncc(-c4cccc(C(F)(F)F)c4)n3c2)c(OC)c1	x	x	x	90	x	x
O=C(CCCSc1nnnn1-c1cccc2ccccc12)c1ccc(F)cc1	u	u	-1	u	u	-1
O=C(NCCCCc1ccccc1)Nc1ccc(F)cc1	u	u	31*	-30	u	11
C[C@@H](NS(=O)(=O)c1c(F)cccc1F)c1ccccc1	x	x	x	-22	x	x
Cc1cc(C)c(C(N)=O)c(SCC(=O)c2cc(C)n(-c3cc(C)on3)c2C)n1	x	2.2µM*	x	u	x	x
Cc1c(C(=O)Nc2ccc(Nc3ccccc3)cc2)cccc1[N+](=O)[O-]	-17%	u	3	-4	u	6
COc1cc(C(=O)Nc2cccc(C)n2)ccc1OCC(=O)N1CCOCC1	18%	4%	x	0	-17%	x
CC(=Nc1ccccc1)C1=C(O)C(Cc2ccc(F)cc2)NC1=O (stereo unspecified)	x	x	x	-10	x	x
CC1CCC(C(C)C)C(OCC(O)CN2CCOCC2)C1 (stereo unspecified)	-6%	5%	-20	17	x	-3
SMILES	Pf growth 48h	HCV inh	Shiga toxin inh	HCMV antiviral	Pf growth 96h	Cycloheximide cs
COc1ccc(C(=O)/C=C/c2ccc(O)cc2)c(O)c1C/C=C(\C)CCC=C(C)C	x	u	x	-105*	x	x
CC1(C)NC(=S)NC1=S	x	10%	x	-100*	x	x
CC(C)Cc1nc2sc3c(c2c(=O)n1N)CC(C)(C)OC3	28%	-30%	4	0	-3%	-1
COC(=O)C(Cc1c[nH]c2ccccc12)NC(=O)C1CC1 (stereo unspecified)	0%	5%	1	-31	28%	-8
CCN(CC)S(=O)(=O)c1cc(NC(=O)c2ccc(Br)s2)ccc1C	u	10µM*	77*	-83*	15µM*	64*
CCC1(C)CC(CCN(Cc2ccco2)C(C)=O)(c2ccccc2)CCO1 (stereo unspecified)	u	u	9	-19	4.1µM*	-1
COc1cccc(-c2nc(N3CC(C)CC(C)C3)c3ccccc3n2)c1O (stereo unspecified)	u	14µM*	13	62	13µM*	-4
CCOC(=O)C1CCN(C(=O)COC(=O)c2ccc(=O)n(Cc3ccccc3)n2)CC1	18%	2%	x	-13	29%	x
COc1cccc(CNc2ncnc3ccc(-c4c(C)noc4C)cc23)c1	4.1µM*	x	-4	-34	5.9µM*	-6
COc1ccc(C(=O)Nc2ccc(NC(=O)c3cnccn3)cn2)cc1	12%	13µM*	10	13	33%	1
Cc1ccccc1NC(=O)NCCc1ccc(Cl)cc1	u	-6%	22	-11	28%	7
S=C(c1ccc(Cl)cc1)N1CCOCC1	2%	7%	-13	-25	3%	-5
C[C@H](CO)N1C[C@H](C)[C@@H](CN(C)Cc2cncnc2)Oc2cc(Br)ccc2S1(=O)=O	x	x	x	-22	x	x
Cc1ccc2oc(=O)c3cnn(CC(=O)N4CCN(c5ccccc5F)CC4)c3c2c1	x	x	x	-1	x	x
COc1ccc(-c2ccc(SCC(=O)c3cccs3)nn2)cc1	34%	-22%	61*	-3	41%	34*
CCCNC(=O)C1CCN(c2cc(C)nc3c(-c4ccc(OC)c(OC)c4)c(C)nn23)CC1	x	x	x	8	x	x
COc1ccc2nc(SCC(=O)Nc3c(C)cccc3C)[nH]c2c1	-1%	-2%	-11	-39	-2%	11
O=C(COCc1cc(-c2ccc3c(c2)OCO3)on1)Nc1cc(Cl)ccc1O	x	x	x	11	x	x
O=C(Nc1nccs1)c1cc(-c2ccncc2)nc2ccccc12	u	-23%	2	5	u	11
CC(C)(C(=O)Nc1ccccc1)n1cc(NC(=O)c2ccc3ccccc3n2)cn1	x	x	x	59	x	x
COc1ccc([C@@]23Oc4cc(OC)cc(OC)c4[C@]2(O)[C@H](O)[C@H](C(=O)N(C)C)[C@H]3c2ccccc2)cc1	x	x	x	-98*	x	x
O=S(=O)(NCc1nc2cccnc2n1Cc1ccccc1Cl)c1ccc(F)c(Cl)c1	x	x	x	-21	x	x
